From PubChem BioAssay
sPLA2-III inh: Blocks human group III sPLA2 activity; QFRET BODIPY PC-A2 liposome hydrolysis, fluorescence; AID 743126; Q9NZ20; inhibition, % at 12.2 µM; actives 0.56% (n = 370,000);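 active means inhibition above mean plus 3 SD of compounds lying within the high and low control bounds, cut at about 19% in these data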;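 further: 0% = median of test compound wells and 100% = no enzyme DMSO wells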
Target sequence (Q9NZ20 whole entry, looked up): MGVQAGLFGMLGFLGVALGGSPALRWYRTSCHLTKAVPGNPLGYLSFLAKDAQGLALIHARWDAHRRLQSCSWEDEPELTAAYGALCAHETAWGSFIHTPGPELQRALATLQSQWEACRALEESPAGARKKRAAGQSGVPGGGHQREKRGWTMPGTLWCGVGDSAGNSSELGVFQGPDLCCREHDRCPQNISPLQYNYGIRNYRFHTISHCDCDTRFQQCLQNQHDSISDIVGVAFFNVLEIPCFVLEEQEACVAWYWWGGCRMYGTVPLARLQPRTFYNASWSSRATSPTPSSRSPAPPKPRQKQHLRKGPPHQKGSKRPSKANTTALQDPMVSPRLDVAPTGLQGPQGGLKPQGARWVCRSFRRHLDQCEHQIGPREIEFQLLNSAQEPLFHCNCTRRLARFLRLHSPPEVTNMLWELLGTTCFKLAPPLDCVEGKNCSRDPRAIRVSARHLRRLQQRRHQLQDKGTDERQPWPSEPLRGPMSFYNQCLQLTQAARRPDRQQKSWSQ
Neddyl block: cullin neddylation inhibition; inhibition, % at 25 µM; TR-FRET cullin neddylation, biochemical; P61081+Q13564; actives 0.58% (n = 360,000); in the data active means inhibition above about 36%
DAGLB inhibitor: diacylglycerol lipase beta (human) inhibition | Q8NCG7 | HEK293T DAGLB membrane lysate, EnzChek fluorogenic substrate | inhibition, % at 5.17 µM | actives 0.059% (n = 340,000); in the data active means inhibition above about 34%;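 further: 0% = enzyme with vehicle and 100% = wells lacking enzyme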
NadD inh: inhibitors of Staphylococcus aureus NadD | purified NadD enzyme, colorimetric absorbance read-out | inhibition, % at 20 µM | actives 0.78% (n = 360,000) | AID 602399; in the data active means inhibition above about 26%
ARNT-TACC3 inh: disruptors of human ARNT/TACC3 interaction | Q9Y6A5 | AlphaScreen His-ARNT PAS-B/GST-TACC3 binding, luminescence; TACC3 fragment carries E629A point mutation | inhibition, % at 9.99 µM | actives 0.66% (n = 390,000);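 active means mean inhibition of replicates at least 50% and at least half of replicates each reaching 50%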;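 further: 0% = complete ARNT plus TACC3 wells and 100% = ARNT alone without TACC3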
NadD conf: confirmation of Staphylococcus aureus NadD inhibitors | shares compounds with NadD inh | purified S. aureus NadD, colorimetric enzyme assay | inhibition, % at 20 µM | actives 13% (n = 2,000); in the data active means inhibition mostly above about 42%, no sharp cut-off; inactive means mostly below about 42%
An asterisk follows results filed as active; . = no result given; ! = not active in a repeat. In the library only some 2% were active in any assay of this set; here they are far more common.

SMILES	sPLA2-III inh	Neddyl block	DAGLB inhibitor	NadD inh	ARNT-TACC3 inh	NadD conf
O=C(Nc1ccc2c(c1)C(=O)NC2=O)c1ccccc1	2	.	2	2	-5	.
C[C@H](CO)N1C[C@H](C)[C@@H](CN(C)Cc2ccccc2)Oc2ccc(NC(=O)Cc3cn(C)c4ccccc34)cc2CC1=O	.	.	.	.	25	.
CCCCN1C2=C(C(=O)CCC2)C(c2ccc(Cl)c(Cl)c2)C2=C1c1ccccc1C2=O (configuration not stated)	2	-20	3	32*	-3	8
O=C(Cn1nc2ccccc2n1)N/N=C/c1cc([N+](=O)[O-])ccc1O	-12	-44	10	-2	.	.
O=C(COC(=O)c1ccc(NS(=O)(=O)c2cccs2)cc1)NCc1ccco1	.	7	1	30*	3	32
Oc1ccc(C[C@H]2CN([C@@H](Cc3cccc(O)c3)CN3CCC[C@@H]3CN3C(=S)NC[C@@H]3Cc3ccccc3)C(=S)N2CC2CCCCC2)cc1	-4	1	.	44*	.	33
Cc1noc(C)c1NC(=O)N(C)C[C@H]1Oc2c(NS(=O)(=O)c3ccc(Cl)cc3)cccc2C(=O)N([C@@H](C)CO)C[C@@H]1C	.	.	.	.	-1	.
CO[C@H]1CN(C)C(=O)c2ccc(NC(C)=O)cc2OC[C@@H](C)N(S(=O)(=O)c2cn(C)cn2)C[C@@H]1C	.	.	.	.	-8	.
Cc1nnc(Nc2ccc(F)cc2)c2ccccc12	8	12	0	-4	26	.
COC(=O)c1ccc2c(c1)N(Cc1nc(-c3ccc(Cl)cc3)oc1C)C(=O)C1CCCN21 (configuration not stated)	-13	6	1	45*	1	19
CC(CCC(=O)NN)C1CCC2C3CCC4CC(O)CCC4(C)C3CCC12C (configuration not stated)	2	-7	0	38*	-7	6
O=C(CSc1nnc(CNc2ccccc2)o1)N1CCc2ccccc21	-3	-13	-1	6	-5	.
Cc1ccccc1OCc1nnc(SCC(=O)Nc2ccc3nc(SCC(=O)Nc4ccccc4)sc3c2)n1C	-10	-20	1	32*	.	3
CCN(CC)S(=O)(=O)c1cc(NC(=O)COC(=O)c2ccc(NC(=O)CC#N)cc2)ccc1C	-63	3	-4	33*	2	14
COc1ccc(N=C2C(=Nc3ccc(OC)cc3)N(c3ccc(OC)cc3)C(=S)N2c2ccccc2)cc1	3	9	2	30*	3	3
C=CCn1c(O)c(C2=c3ccccc3=NC2=O)s/c1=N/c1nccs1	3	-20	17	33*	-3	4
CC(C)OCCCn1c(=N)c(C(N)=S)cc2c(=O)n3ccccc3nc21	3	.	1	26*	2	9
Nc1[nH]c(C(=O)c2ccccc2)c(-c2ccc([N+](=O)[O-])cc2)c1C(=O)NCCc1c[nH]c2ccccc12	-16	-6	.	43*	.	24
O=C(Nc1cccc(Cl)c1)c1nc[nH]c1C(=O)NCCCCNC(=O)c1[nH]cnc1C(=O)Nc1cccc(Cl)c1	4	-14	4	31*	-7	5
COc1ccc(/C=C(\C#N)C(=O)OCC(=O)Nc2ccc(-c3nc4ccc(C)cc4s3)cc2)cc1	-10	21	0	29*	-1	6
Cc1cc(-c2ccccc2)c2c3c(cn2n1)c(=O)n(C)c(=O)n3C	5	-13	3	0	-4	.
O=C(Nc1ccc(F)cc1)N1CCCCN2[C@H](C1)[C@H](c1ccc(C3=CCCCC3)cc1)[C@@H]2CO	.	.	.	.	-1	.
C[C@@H]1CN([C@H](C)CO)S(=O)(=O)c2ccc(/C=C/c3ccccc3)cc2O[C@H]1CN(C)C(=O)NC1CCCC1	.	.	.	.	11	.
O=C(C[C@H]1C=C[C@@H](NC(=O)Nc2cc(F)ccc2F)[C@H](CO)O1)NCc1ccccn1	.	.	.	.	7	.
O=c1cc(CN2CCN(c3cccc(Cl)c3)CC2)c2cc(O)c(-c3ccccc3)cc2o1	-11	4	1	39*	-2	4
SMILES	sPLA2-III inh	Neddyl block	DAGLB inhibitor	NadD inh	ARNT-TACC3 inh	NadD conf
C[c-]1[c-](C)[c-](C)[c-](C)[c-]1C.[Fe].c1cc2nccc(N3CCCC3)[c-]2c1 (configuration not stated)	-3	-8	2	75*	62*	32*!
COC(=O)Cn1c(=NC(=O)c2cc(-c3cccs3)nc3ccccc23)sc2cc(S(N)(=O)=O)ccc21	-3	-1	-1	31*	-1	16
O=C(Nc1ccc(Cl)cc1)N[C@@H]1CC[C@H](CCn2cc(Cc3ccccc3)nn2)O[C@H]1CO	.	.	.	.	2	.
COc1ccc(OC)c(NC=C2C(=O)OC(C)(C)OC2=O)c1	4	4	0	3	-2	.
COc1ccc(NC(=O)N2c3ccccc3C(C)=CC2(C)C)cc1	2	7	-1	-5	-1	.
O=C(Nc1cc([N+](=O)[O-])ccc1O)c1cccc(C(=O)Nc2cc([N+](=O)[O-])ccc2O)c1	-6	-29	4	48*	7	-3
O=C(C[C@H]1C=C[C@@H](NC(=O)c2ccccc2)[C@@H](CO)O1)NCCc1ccncc1	.	.	.	.	-11	.
Cc1[nH]c(=S)c(C#N)c(C)c1C(=O)Nc1ccccc1	11	-10	-1	4	3	.
COc1ccc(C(=O)Nc2ccc3c(c2)C(=O)N(C)C[C@H](OC)[C@@H](C)CN[C@@H](C)CO3)cc1	.	.	.	.	-10	.
CCCNC(=O)COC(=O)c1cc(-c2ccc(OC)cc2)nc2ccccc12	-10	.	-5	-9	6	.
COc1cccc(C(=O)Nc2ccc3c(c2)C(=O)N(C)[C@H]2CC[C@H](CC(=O)NCC4CC4)O[C@H]2CO3)c1	.	.	.	.	5	.
Cc1cc(C)c(NC(=O)CSc2nc3ccc(NC(=O)CSc4nnnn4Cc4ccccc4)cc3s2)c(C)c1	-1	-53	13	47*	0	-3
O=C(NCc1ccco1)c1cccc2c1C(=O)c1ccc(N3CCC(Cc4ccccc4)CC3)cc1S2(=O)=O	.	-102	-19	39*	-2	5
N#C/C(=C\c1cn(-c2ccccc2)nc1-c1cc2ccccc2o1)c1nc2ccccc2[nH]1	5	.	-2	29*	-3	12
C[C@@H]1CCCCO[C@H](CN(C)Cc2ccccc2)[C@H](C)CN([C@@H](C)CO)C(=O)c2cc(NC(=O)C3CCCCC3)ccc2O1	.	.	.	.	7	.
